From PubChem BioAssay AID463117 (University of Pittsburgh Molecular Library Screening Center, 2010)
This is one part of the list. Active and inactive are the calls of the source.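 The calls were made as follows: active = mean protection from necroptosis of at least 50% over duplicate tests; inactive = mean protection below 50%.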

Experiment: rescue of L929 cells from caspase-blocker death – duplicate runs, confirmation (AID 463117);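 also: 0% = cells with zVAD alone and 100% = vehicle cells without zVAD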
Conditions: L929 zVAD-induced necroptosis rescue, ATP luminescence, 24 h; at 10 µM; hits give high values

SMILES: COC(=O)N1C(c2ccccc2)C1c1ccccc1 (stereo unspecified)
- activation (protection from necroptosis): 91.7% (active)
